Data reported in PubChem BioAssay (NCI).
The panel holds about 83,000 compounds, 20% with a hit somewhere; the sample as a whole holds those more often.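 A percent growth of 40 corresponds to 60% growth inhibition; 0 means no net growth; -100 means all cells died. Active threshold: below 10.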 Values without a mark were called inactive. Calls of active or inactive are those of the source.

Tests used:
Assay in all cases: NCI-60 one-dose screen, 48 h (100 = growth as untreated, 0 = no growth, -100 = all killed)
Details in all cases: 10 µM unless noted
HCT-15 colon = tested on: HCT-15 colon
HT29 colon = tested on: HT29 colon
SNB-75 CNS = tested on: SNB-75 CNS
SNB-19 CNS = tested on: SNB-19 CNS
U251 CNS = tested on: U251 CNS
PC-3 prostate = tested on: PC-3 prostate
SK-MEL-5 melanoma = tested on: SK-MEL-5 melanoma
UACC-62 melanoma = tested on: UACC-62 melanoma
SK-MEL-28 melanoma = tested on: SK-MEL-28 melanoma
LOX IMVI melanoma = tested on: LOX IMVI melanoma

Row | Compound | growth (HCT-15 colon) | growth (HT29 colon) | growth (SNB-75 CNS) | growth (SNB-19 CNS) | growth (U251 CNS) | growth (PC-3 prostate) | growth (SK-MEL-5 melanoma) | growth (UACC-62 melanoma) | growth (SK-MEL-28 melanoma) | growth (LOX IMVI melanoma)
1 | C[C@@H](c1ccc2c(c1)[nH]c1ccc(Cl)cc12)c1nc2ccc(Cl)cc2[nH]1 | 90.1% | 97.2% | 74.2% | 91.7% | 92.1% | 84.4% | 95% | 76.6% | 99.8% | 
2 | Cc1ccc([C@@H]2C[C@H](O)Cc3ccccc3N2)s1 | 94.1% | 117% | 98.4% | 120% | 99.6% | 92% | 105% | 117% | 116% | 
3 | COc1ccc(-c2nc(SCC(C)C)nc(Nc3ccccc3)c2C#N)cc1 | 83.4% | 78.9% | 89% | 81.3% | 50.5% | 86.9% | 96.7% | 88.1% | 112% | 
4 | COc1ccc2cc(C(C)C(=O)Nc3ccc(S(=O)(=O)Nc4cc(C)on4)cc3)ccc2c1 (stereo not given) | 93.8% | 121% | 99.7% | 117% | 98.9% | 104% | 110% |  | 111% | 96.2%
5 | COc1ccc(-c2nc(N)n(C(=S)Nc3ccccc3)n2)cc1 | 102% | 99.4% | 70% | 99.5% | 103% | 92.3% | 94% | 98% | 116% | 
6 | Cc1ccc(C(=O)Nc2ccc(CN3CCN(C)CC3)c(C(F)(F)F)c2)cc1C#Cc1cnc(N)c2ccc(F)cc12 | -93.4% (active) | -85% (active) | -70.4% (active) | -99.1% (active) | -89.2% (active) | -82.7% (active) | -96% (active) | -83.9% (active) | -96.2% (active) | 
7 | C[C@@H](c1ccc2c(c1)[nH]c1ccc(Cl)cc12)c1nc2ccccc2[nH]1 | 96% | 98% | 62.4% | 92% | 98.4% | 91.3% | 95.3% | 85.9% | 112% | 
8 | CCCCCCCCCC[N+](C)(C)N | 101% | 85.4% | 78.9% | 87.2% | 91.8% | 62.4% | 96.7% | 106% | 110% | 
9 | C=C(C)C(C(=O)OCC)(C(=O)OCC)C(C)C | 102% | 116% | 86.5% | 99.9% | 102% | 108% | 98.3% | 103% | 97% | 
10 | COc1cc(OC)c2c(=O)cc(-c3ccccc3)oc2c1 | 105% | 97.1% | 91.8% | 94.3% | 92.2% | 81.1% | 95.9% | 77.7% | 106% | 
11 | COc1cc(-c2nc3c(c(C)nc4c3nnn4-c3ccccc3)c(=O)o2)cc(OC)c1OC | 113% | 115% | 89.6% | 110% | 111% | 104% | 106% | 102% | 101% | 
12 | CCOC(=O)CCCCCCCCC(=O)OCC | 117% | 109% | 102% | 103% | 97.2% | 101% | 107% | 102% | 110% | 
13 | CCCCCCNC(=O)Oc1ccc(/C(=C(/C)Cc2ccc(OC)cc2)c2ccc(OCCN3CCCCC3)cc2)cc1 | 31.6% | 19.5% | 66.7% | 86.3% | 63.1% | 76.4% | 80.4% | 88.4% | 96.8% | 
14 | O=C(CCl)c1ccc2c(c1)CCCC2 | 69.6% | 103% | 114% | 108% | 96.5% | 95.7% | 106% | 98.5% | 105% | 
15 | CN1CCN(Cc2ccc(NC(=O)c3cncc(C#Cc4c(N)ncc5ccc(F)cc45)c3)cc2C(F)(F)F)CC1 | 25.9% | -60.1% (active) | 15.5% | 74.3% | 43.3% | 43.7% | -93.1% (active) | 22.8% | -84.9% (active) | 
